Mtb bLac sens: beta-lactam sensitization of Mtb H37Rv | AID 434955 | inhibition, % at 25 µM | actives 0.27% (n = 330,000) | M. tuberculosis H37Rv growth with meropenem, percent inhibition; call rule not given here;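 also: growth measured after seven days incubation then overnight dye step; 0% = bacteria only wells and 100% = bacteria with antibiotic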
Rv3671c protease: inhibitors of M. tuberculosis serine protease Rv3671c; P9WHR9; inhibition, % at 5.96 µM; actives 0.048% (n = 320,000); in the data active = inhibition above about 38%;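 also: extracellular domain of Rv3671c used as enzyme; 0% = enzyme with DMSO and 100% = no enzyme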
Target sequence (P9WHR9 whole entry, looked up, the tested form may be a part): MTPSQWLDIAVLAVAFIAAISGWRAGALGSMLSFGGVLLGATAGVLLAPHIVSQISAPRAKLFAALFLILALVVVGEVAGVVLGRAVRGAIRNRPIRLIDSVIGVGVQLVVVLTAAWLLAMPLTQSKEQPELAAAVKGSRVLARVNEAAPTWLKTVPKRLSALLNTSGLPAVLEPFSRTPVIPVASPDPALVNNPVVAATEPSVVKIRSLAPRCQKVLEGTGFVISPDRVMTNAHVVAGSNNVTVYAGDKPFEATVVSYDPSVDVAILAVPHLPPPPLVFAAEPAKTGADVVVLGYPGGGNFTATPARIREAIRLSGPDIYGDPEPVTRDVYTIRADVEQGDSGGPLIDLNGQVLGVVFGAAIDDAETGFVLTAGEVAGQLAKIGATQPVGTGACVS
GDH-TPI counter: counter-screen for M. tuberculosis FBA inhibitors: GDH-TPI coupled enzymes; GDH-TPI coupled enzyme counterscreen, NADH absorbance; actives 1.2% (n = 360,000); inhibition, % at 4.8 µM; AID 588335; in the data active = inhibition above about 30%;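 also: 0% = DMSO wells and 100% = wells lacking the enzyme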
RecA intein inh: inhibitors of M. tuberculosis RecA intein splicing | cell-free RecA intein splicing, fluorescence | inhibition, % (concentration not given with the values) | actives 0.75% (n = 290,000) | AID 2221; in the data active = inhibition above about 30%;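 also: 0% = vehicle wells and 100% = reference inhibitor control wells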
UGM FP inh: blocks M. tuberculosis UGM enzyme | P9WIQ1 | purified UGM, fluorescence polarization probe displacement | actives 0.06% (n = 320,000) | inhibition, % at 10 µM; in the data active = inhibition above about 10%, passing the limit was not always enough
FBA Mtb inh: Mtb fructose-bisphosphate aldolase inhibition; purified M. tuberculosis FBA, fluorescence read-out; inhibition, % at 1 µM; actives 2.3% (n = 360,000); AID 588726; in the data active = inhibition above about 27%;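 also: 0% = vehicle and 100% = reference inhibitor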
An asterisk follows results filed as active. In the library only some 4% were active in any assay of this set; here they are far more common.

`COC(=O)c1ccc(CSc2nnc(NC(=O)C3CC(=O)N(Cc4ccc(C)cc4)C3)s2)cc1` (centres undefined) gave Mtb bLac sens 1, Rv3671c protease -3, GDH-TPI counter 6, RecA intein inh -3, UGM FP inh 0 and FBA Mtb inh 2.
Screening Cn1cc(C(=O)N/N=C/C(Br)=C/c2ccccc2)ccc1=O returned Mtb bLac sens 25, Rv3671c protease -7, GDH-TPI counter 44*, RecA intein inh 0, UGM FP inh 0 and FBA Mtb inh 2.
For O=C(N/N=C/c1ccc(Cl)s1)c1ccccc1[N+](=O)[O-] the results were Mtb bLac sens -8, Rv3671c protease 7, GDH-TPI counter 31*, RecA intein inh -2, UGM FP inh -1 and FBA Mtb inh 0.
`CCOC(=O)c1cnc2ccc(C(=O)OC)cc2c1NCCN1CCOCC1` gave Mtb bLac sens 5, Rv3671c protease 2, GDH-TPI counter 21, RecA intein inh 4, UGM FP inh 2 and FBA Mtb inh 5.
For O=C(Nc1cccc(-c2cnc3ccccc3n2)c1)c1cccc(NC(=O)c2ccco2)c1 the results were Mtb bLac sens 28, Rv3671c protease -59, GDH-TPI counter 12, RecA intein inh 0, UGM FP inh 4 and FBA Mtb inh -3.
Screening COCc1cc(=O)n2[nH]cc(-c3ccccc3)c2n1 returned Rv3671c protease -1, GDH-TPI counter 23, RecA intein inh 0, UGM FP inh -2 and FBA Mtb inh 133*.
CC(Oc1ccc(C#N)cc1)C(=O)N1CC=C(c2ccccc2)CC1 (centres undefined) was read as Mtb bLac sens -4, Rv3671c protease -7, GDH-TPI counter 8, UGM FP inh -1 and FBA Mtb inh 0.
`COc1ccc(/C=C2/C(=O)N(c3c(F)c(F)c(F)c(F)c3F)N=C2C)cc1` gave Mtb bLac sens 3, Rv3671c protease -55, GDH-TPI counter 1, RecA intein inh 4, UGM FP inh 1 and FBA Mtb inh 2.
O=C(/C=C/c1ccccc1Cl)Nc1ccc2c(c1)C(=O)NC2=O was read as Mtb bLac sens 1, Rv3671c protease -86, GDH-TPI counter 37*, RecA intein inh -1, UGM FP inh 0 and FBA Mtb inh 12.
`COc1ccc(OC)c(/C=C2\Oc3cc(OCC(=O)N4CC(O)C[C@H]4C(=O)O)ccc3C2=O)c1` (some centres undefined) gave Mtb bLac sens -8, Rv3671c protease -4, GDH-TPI counter 40*, RecA intein inh -5, UGM FP inh -2 and FBA Mtb inh -6.
Screening N#C/C(=C\Nc1ccccc1O)c1nc2ccccc2o1 returned Mtb bLac sens 2, Rv3671c protease 4, GDH-TPI counter 33*, RecA intein inh 4, UGM FP inh 3 and FBA Mtb inh -1.
Screening Cn1cccc1-c1cc(C(=O)O)[nH]n1 returned Mtb bLac sens -2, Rv3671c protease -5, GDH-TPI counter -5, RecA intein inh -2, UGM FP inh -2 and FBA Mtb inh -1.
Cc1ccc(-n2c(N)c(S(=O)(=O)c3ccccc3)c3nc4ccccc4nc32)cc1 was read as Mtb bLac sens 2, Rv3671c protease -3, GDH-TPI counter 7, RecA intein inh 1, UGM FP inh 1 and FBA Mtb inh 33*.
`CCCc1cc(=O)oc2c(C)c(O[C@@H]3O[C@H](CO)[C@@H](O)[C@H](O)[C@H]3O)ccc12` gave Mtb bLac sens inconclusive, Rv3671c protease 6, GDH-TPI counter 12, RecA intein inh 0, UGM FP inh 0 and FBA Mtb inh 3.
`CCOc1cc(C2NN=C(c3ccc(C)cc3)S2)ccc1O` (centres undefined) gave Mtb bLac sens 99, Rv3671c protease 6, GDH-TPI counter 34*, UGM FP inh 1 and FBA Mtb inh 4.
Screening O=C(Nc1ccc(O)cc1)c1ccc2c(c1)C(=O)N(Cc1cccnc1)C2=O returned Mtb bLac sens -3, Rv3671c protease 6, GDH-TPI counter 12, RecA intein inh 0, UGM FP inh 3 and FBA Mtb inh 6.
For CCOC(=O)C(=CNc1cc(OC)ccc1-n1cccc1)C(=O)OCC the results were Mtb bLac sens -4, Rv3671c protease 0, GDH-TPI counter 36*, RecA intein inh 2, UGM FP inh 0 and FBA Mtb inh 13.
COc1ccc(NC(=O)c2cc(-c3cc(Cl)ccc3C)n[nH]2)cc1OC was read as GDH-TPI counter 3 and FBA Mtb inh -4.
For Cc1ccc(/C=C(\C#N)C(=O)NC(C)C)o1 the results were Mtb bLac sens -7, Rv3671c protease 7, GDH-TPI counter 65*, RecA intein inh -2, UGM FP inh 1 and FBA Mtb inh 1.
C/C(=N\Nc1nc2ccccc2s1)c1ccc(Br)s1 was read as Mtb bLac sens 100, Rv3671c protease -4, GDH-TPI counter 1, RecA intein inh -2, UGM FP inh 0 and FBA Mtb inh 1.
Cc1cc(=O)oc2cc(NC(=O)c3c(Cl)cnn3C)ccc12 was read as Mtb bLac sens 0, Rv3671c protease -4, GDH-TPI counter 26, RecA intein inh 0, UGM FP inh -3 and FBA Mtb inh 9.
Cc1cc(N2CCN(C)CC2)nc2ccc(NC(=S)NC3CC3)cc12 was read as Mtb bLac sens -5, Rv3671c protease 7, GDH-TPI counter 35*, RecA intein inh 5, UGM FP inh 0 and FBA Mtb inh 12.
`CCC(=O)OCOc1ccc(/C=C2/CCC(CN(C)C)C2=O)cc1` (centres undefined) gave GDH-TPI counter 32* and FBA Mtb inh -2.
Screening CCC(NC(=O)C1CCCO1)c1ccccc1 (centres undefined) returned Mtb bLac sens 1, Rv3671c protease -1, GDH-TPI counter 0, RecA intein inh 0, UGM FP inh -2 and FBA Mtb inh 2.
Screening OCc1ccc(-c2cncc3nccn23)cc1 returned GDH-TPI counter 13 and FBA Mtb inh active.
For C=CCn1c(-c2ccccc2)nc(=S)c2c1CC(C)(C)OC2 the results were Mtb bLac sens -3, Rv3671c protease -9, GDH-TPI counter 35*, RecA intein inh 0, UGM FP inh 0 and FBA Mtb inh -2.
`CCOCCCN(C)C1CCN(C(=O)c2oc3ccccc3c2NC(=O)c2cccc([N+](=O)[O-])c2)CC1` gave Mtb bLac sens 1, Rv3671c protease -2, GDH-TPI counter -1, RecA intein inh 5, UGM FP inh -2 and FBA Mtb inh -1.
Screening COCCCn1c(-c2ccc(Cl)cc2)n[nH]c1=S returned Mtb bLac sens -14, Rv3671c protease 2, GDH-TPI counter 11, RecA intein inh 0, UGM FP inh -3 and FBA Mtb inh 28*.
`COc1ccccc1/C=C/C=N/NC(=O)c1cccs1` gave Mtb bLac sens 89, Rv3671c protease -8, GDH-TPI counter 45*, RecA intein inh 0, UGM FP inh 1 and FBA Mtb inh 0.
